Source: PubChem BioAssay (The Scripps Research Institute Molecular Screening Center)
Compounds with a hit are over-represented: about 3.5% of the library has one in this group of screens.
FBW7 act = FBW7 E3 ligase activators, primary screen, biochemical, AlphaScreen, human. F-box/WD repeat-containing protein 7 (Homo sapiens), Q969H0. AlphaScreen FBW7–phospho-cyclin E peptide binding, activator screen. normalized activity (activation), % at 26.1 µM. 650,000 compounds, 0.13% hits. AID 1259310, 2017; in the data active means normalized activity above about 1.9%;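 further: purified mutant Fbw7 with reduced substrate affinity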
TEAD-YAP block = TEAD-YAP interaction inhibition, primary screen, TEAD-YAP interaction inhibitor project, luminescence, HEK-TIYL cells; TEAD-Gal4/YAP UAS-luciferase luminescence; inhibition, % at 9.12 µM; 640,000 compounds, 1.4% hits; in the data active means inhibition above about 32%;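 further: 0% = median of test compound wells and 100% = reference inhibitor wells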
MITF inh = MITF inhibitors, primary screen, biochemical, AlphaScreen, human | inhibition, % at 2.6 µM | Microphthalmia-associated transcription factor (Homo sapiens), O75030 | AID 1259374, 2018 | AlphaScreen MITF homodimerization, bead proximity signal | 650,000 compounds, 0.91% hits; in the data active means inhibition above about 50%;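 further: 0% = vehicle wells with protein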
Target sequence (O75030 whole entry, looked up): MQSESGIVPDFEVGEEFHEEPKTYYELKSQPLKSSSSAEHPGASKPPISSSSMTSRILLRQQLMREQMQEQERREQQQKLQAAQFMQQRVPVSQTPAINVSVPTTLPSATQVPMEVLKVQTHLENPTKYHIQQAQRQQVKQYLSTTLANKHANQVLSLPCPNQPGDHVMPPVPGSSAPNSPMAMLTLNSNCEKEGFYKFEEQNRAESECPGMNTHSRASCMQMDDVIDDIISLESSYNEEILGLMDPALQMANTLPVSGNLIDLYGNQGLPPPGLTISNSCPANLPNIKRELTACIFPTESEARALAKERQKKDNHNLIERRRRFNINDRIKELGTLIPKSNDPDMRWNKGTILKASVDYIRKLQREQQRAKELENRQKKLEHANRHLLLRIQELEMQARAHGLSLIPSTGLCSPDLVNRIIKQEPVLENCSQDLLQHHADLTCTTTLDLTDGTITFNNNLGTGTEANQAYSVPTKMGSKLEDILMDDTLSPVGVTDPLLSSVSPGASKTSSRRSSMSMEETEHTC
GPR151 ag = activators of human GPR151, primary screen, cell-based, PathHunter beta-arrestin, luminescence. G-protein coupled receptor 151 (Homo sapiens), Q8TDV0. PathHunter beta-arrestin GPR151 cells. activation, % at 11.2 µM. 650,000 compounds, 1% hits. AID 1508602, 2020; in the data active means activation above about 4.9%;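 further: 0% = median of compound wells and 100% = cells with positive control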
An asterisk follows results filed as active.

For CC(C)n1cnc2c(NCc3cccnc3)nc(Nc3nccc4ccccc34)nc21 the results were FBW7 act 0, TEAD-YAP block 32*, MITF inh 6 and GPR151 ag 0.
`CSc1ccc(NC(=O)Nc2cccn(Cc3ccc(C)cc3)c2=O)cc1` gave FBW7 act 0, TEAD-YAP block 33*, MITF inh -4 and GPR151 ag 0.
`Oc1ccc(/C=N/n2c(-c3ccncc3)n[nH]c2=S)cc1O` gave FBW7 act 0, TEAD-YAP block 4, MITF inh 63* and GPR151 ag -1.
`COc1cccc(N2CCN(c3c4c(nc5nncn35)CCC4)CC2)c1` gave FBW7 act 0, TEAD-YAP block 37*, MITF inh 7 and GPR151 ag -2.
Screening COc1cc(CO)ccc1OCc1cccc(F)c1 returned FBW7 act 0, TEAD-YAP block -44, MITF inh -22 and GPR151 ag -1.
For Cc1ccc(NC(=O)c2cnc(SCC(=O)N3CCCC3)n(C)c2=O)cc1 the results were FBW7 act 0, TEAD-YAP block -9, MITF inh 14 and GPR151 ag -4.
Screening CC(=O)c1nn(-c2cccc([N+](=O)[O-])c2)cc1C(=O)c1cccs1 returned FBW7 act 0, TEAD-YAP block -5, MITF inh -2 and GPR151 ag 2.
O=C(OCC(=O)c1cccs1)c1ccc2c(c1)S(=O)(=O)c1ccccc1C2=O was read as FBW7 act 0, TEAD-YAP block 12, MITF inh 9 and GPR151 ag 0.
For CCN(CC)S(=O)(=O)c1cc(C(=O)Nc2ccc(Br)cc2)ccc1OC the results were FBW7 act 1, TEAD-YAP block 47*, MITF inh -5 and GPR151 ag 0.
`COc1cc(/C=N/O)ccc1OCc1ccc(C(=O)O)cc1` gave FBW7 act 0, TEAD-YAP block 94*, MITF inh 20 and GPR151 ag -9.
For Cc1ccc(C(=O)Nc2ccc(S(=O)(=O)NCc3ccccc3)cc2)cc1 the results were FBW7 act 0, TEAD-YAP block 32*, MITF inh -15 and GPR151 ag -1.
Screening CCOP(=O)(OCC)C(NC(=O)c1ccco1)C(=O)c1ccc(C)cc1 (stereo not given) returned FBW7 act 0, TEAD-YAP block -1, MITF inh -11 and GPR151 ag -1.
Screening COc1cccc(CC2(CO)CCCN(Cc3c(C)nc4sccn34)C2)c1 (stereo not given) returned FBW7 act 0, TEAD-YAP block 41*, MITF inh 22 and GPR151 ag 0.
`O=[N+]([O-])c1ccccc1CN1CCSCC1` gave FBW7 act 0, TEAD-YAP block 0, MITF inh 38 and GPR151 ag 0.
Cn1nnnc1Sc1ccc(C(N)=O)cc1[N+](=O)[O-] was read as FBW7 act 0, TEAD-YAP block -4, MITF inh 5 and GPR151 ag 2.
`Cc1ccc(Cc2cnc(NC(=O)COc3ccccc3C)s2)cc1` gave FBW7 act 0, TEAD-YAP block 17, MITF inh 10 and GPR151 ag 0.
Screening CC(NC(=O)c1cc(-c2ccccc2O)on1)c1ccccc1 (stereo not given) returned FBW7 act 0, TEAD-YAP block -4, MITF inh 11 and GPR151 ag 0.
O=C(Nc1nc(-c2ccccc2)cs1)c1ccc(Cl)s1 was read as FBW7 act 0, TEAD-YAP block -28, MITF inh -10 and GPR151 ag 2.
O=C(CSc1n[nH]c(=O)n1Cc1ccccc1)Nc1ccc(Br)cc1F was read as FBW7 act 0, TEAD-YAP block 34*, MITF inh -1 and GPR151 ag 3.
Screening CCOC(=O)COc1ccc2oc(C)c(C(=O)OCCOC)c2c1 returned FBW7 act 0, TEAD-YAP block 8, MITF inh -3 and GPR151 ag -1.
`COc1cc2nc(Nc3cnccn3)nc(Nc3cc(OC)c(OC)c(OC)c3)c2cc1OC` gave FBW7 act 0, TEAD-YAP block 33*, MITF inh 15 and GPR151 ag 1.
